{
  "source": "the supplement of paper PMC9023506",
  "note": "Where a name gives a salt, the structure may show the parent alone.",
  "data": [
    {"system": "Danio rerio larvae (5 dpf)", "assay": "optomotor response to red moving lines, difference vs DMSO (percentage points (treated minus DMSO)); higher = more of the behaviour than the DMSO vehicle control", "conditions": "10 µM; exposure time: 3 h pre-incubation + 3 h imaging", "protocol": "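5-dpf wild-type zebrafish larvae were imaged in 96-well plates. They were treated with 190 Tocris FDA-approved drugs at 10 µM (1 µl/ml DMSO) for 3 h before and 3 h during imaging at 28.5 °C, 48 larvae per drug. Automated image analysis gave % time moving and optomotor responses. Values are drug group mean minus DMSO vehicle mean (n=844), in percentage points, for 10 behaviours.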", "values": [
      {"smiles": "CNC(=O)c1ccccc1Sc1ccc2c(/C=C/c3ccccn3)n[nH]c2c1", "note": "[Axitinib]", "optomotor response to red moving lines": 1.5},
      {"smiles": "CCN(Cc1ccncc1)C(=O)C(CO)c1ccccc1", "note": "(stereo not given) [Tropicamide]", "optomotor response to red moving lines": 1.4},
      {"smiles": "CC(C)C(=O)OCC(=O)[C@@]12O[C@H](C3CCCCC3)O[C@@H]1C[C@H]1[C@@H]3CCC4=CC(=O)C=C[C@]4(C)[C@H]3[C@@H](O)C[C@@]12C", "note": "[Ciclesonide]", "optomotor response to red moving lines": -8.97},
      {"smiles": "CCOC(=O)c1ncn2c1CN(C)C(=O)c1cc(F)ccc1-2", "note": "[Flumazenil]", "optomotor response to red moving lines": -7.04},
      {"smiles": "N#Cc1ccc(C(c2ccc(C#N)cc2)n2cncn2)cc1", "note": "[Letrozole]", "optomotor response to red moving lines": -12.7},
      {"smiles": "CC(C)COCC(CN(Cc1ccccc1)c1ccccc1)N1CCCC1", "note": "(stereo not given) [Bepridil hydrochloride]", "optomotor response to red moving lines": 3.6},
      {"smiles": "CN(CCOc1ccc(NS(C)(=O)=O)cc1)CCc1ccc(NS(C)(=O)=O)cc1", "note": "[Dofetilide]", "optomotor response to red moving lines": -14.2},
      {"smiles": "NC(=O)OCC(COC(N)=O)c1ccccc1", "note": "[Felbamate]", "optomotor response to red moving lines": -9.28},
      {"smiles": "CCc1c2c(nc3ccc(OC(=O)N4CCC(N5CCCCC5)CC4)cc13)-c1cc3c(c(=O)n1C2)COC(=O)[C@]3(O)CC", "optomotor response to red moving lines": -8.71},
      {"smiles": "C[C@]12CC[C@@H]3c4ccc(O)cc4C[C@@H](CCCCCCCCC[S+]([O-])CCCC(F)(F)C(F)(F)F)[C@H]3[C@@H]1CC[C@@H]2O", "note": "(stereo not given in full)", "optomotor response to red moving lines": -3.73},
      {"smiles": "CC1(C)O[C@@H]2[C@@H](CO[C@@]3(COS(N)(=O)=O)OC(C)(C)O[C@@H]23)O1", "note": "[Topiramate]", "optomotor response to red moving lines": -0.793},
      {"smiles": "C/C(O)=C(\\C#N)C(=O)Nc1ccc(C(F)(F)F)cc1", "note": "[Teriflunomide]", "optomotor response to red moving lines": -3.45},
      {"smiles": "Cc1cccc(CN2CCN(C(c3ccccc3)c3ccc(Cl)cc3)CC2)c1", "note": "(stereo not given) [Meclizine dihydrochloride]", "optomotor response to red moving lines": -10.1},
      {"smiles": "Cc1nc(Nc2ncc(C(=O)Nc3c(C)cccc3Cl)s2)cc(N2CCN(CCO)CC2)n1", "note": "[Dasatinib]", "optomotor response to red moving lines": -9.17},
      {"smiles": "Cc1c(-c2ccc(O)cc2)n(Cc2ccc(OCCN3CCCCCC3)cc2)c2ccc(O)cc12", "note": "[Bazedoxifene acetate]", "optomotor response to red moving lines": 9.09},
      {"smiles": "CNS(=O)(=O)Cc1ccc2[nH]cc(CCN(C)C)c2c1", "note": "[Sumatriptan succinate]", "optomotor response to red moving lines": -6.18},
      {"smiles": "O=c1n(CCCN2CCN(c3cccc(Cl)c3)CC2)nc2ccccn12", "note": "[Trazodone hydrochloride]", "optomotor response to red moving lines": 14.6},
      {"smiles": "N#Cc1ccc2[nH]cc(CCCCN3CCN(c4ccc5oc(C(N)=O)cc5c4)CC3)c2c1", "note": "[Vilazodone hydrochloride]", "optomotor response to red moving lines": 12.8},
      {"smiles": "COc1cc2nc(N3CCN(C(=O)C4COc5ccccc5O4)CC3)nc(N)c2cc1OC", "note": "(stereo not given) [Doxazosin mesylate]", "optomotor response to red moving lines": -7.06},
      {"smiles": "CC(=O)O[C@H]1C(=O)[C@@]2(C)[C@H]([C@H](OC(=O)c3ccccc3)[C@]3(O)C[C@H](OC(=O)[C@H](O)[C@@H](NC(=O)c4ccccc4)c4ccccc4)C(C)=C1C3(C)C)[C@]1(OC(C)=O)CO[C@@H]1C[C@@H]2O", "note": "[Taxol]", "optomotor response to red moving lines": 6.51},
      {"smiles": "CCCCCOC(=O)Nc1nc(=O)n([C@@H]2O[C@H](C)[C@@H](O)[C@H]2O)cc1F", "note": "[Capecitabine]", "optomotor response to red moving lines": 4.71},
      {"smiles": "CC/C(=C(\\c1ccccc1)c1ccc(OCCN(C)C)cc1)c1ccccc1", "note": "[Tamoxifen citrate]", "optomotor response to red moving lines": -11},
      {"smiles": "O=C(c1ccc(OCCN2CCCCC2)cc1)c1c(-c2ccc(O)cc2)sc2cc(O)ccc12", "note": "[Raloxifene hydrochloride]", "optomotor response to red moving lines": 3.63},
      {"smiles": "CC(C)OC(=O)C(C)(C)Oc1ccc(C(=O)c2ccc(Cl)cc2)cc1", "note": "[Fenofibrate]", "optomotor response to red moving lines": 16.3},
      {"smiles": "CCOc1nc2cccc(C(=O)O)c2n1Cc1ccc(-c2ccccc2-c2noc(=O)[nH]2)cc1", "note": "[Azilsartan]", "optomotor response to red moving lines": -3.43},
      {"smiles": "COc1ccccc1Oc1c(NS(=O)(=O)c2ccc(C(C)(C)C)cc2)nc(-c2ncccn2)nc1OCCO", "note": "[Bosentan]", "optomotor response to red moving lines": -14},
      {"smiles": "CC(C)c1nc(N(C)S(C)(=O)=O)nc(-c2ccc(F)cc2)c1/C=C/[C@@H](O)C[C@@H](O)CC(=O)O", "note": "[Rosuvastatin calcium]", "optomotor response to red moving lines": 7.07},
      {"smiles": "CCOC(=O)N1CCC(=C2c3ccc(Cl)cc3CCc3cccnc32)CC1", "note": "[Loratidine]", "optomotor response to red moving lines": -14.1},
      {"smiles": "CC[C@H](C)C(=O)O[C@H]1C[C@@H](C)C=C2C=C[C@H](C)[C@H](CC[C@@H]3C[C@@H](O)CC(=O)O3)[C@H]21", "note": "[Lovastatin]", "optomotor response to red moving lines": -6.33},
      {"smiles": "CN(C)C(=N)NC(=N)N", "note": "[Metformin hydrochloride]", "optomotor response to red moving lines": 17.8},
      {"smiles": "COc1ccccc1OCC(O)CN1CCN(CC(=O)Nc2c(C)cccc2C)CC1", "note": "(stereo not given) [Ranolazine dihydrochloride]", "optomotor response to red moving lines": 9.27},
      {"smiles": "CC(=O)NC[C@H]1CN(c2ccc(N3CCOCC3)c(F)c2)C(=O)O1", "note": "[Linezolid]", "optomotor response to red moving lines": 4.59},
      {"smiles": "COc1ccc(C[C@@H](C)NC[C@H](O)c2ccc(O)c(NC=O)c2)cc1", "note": "[Arformoterol tartrate]", "optomotor response to red moving lines": -7.51},
      {"smiles": "CN(C)CC/C=C1/c2ccccc2COc2ccc(CC(=O)O)cc21", "note": "[Olopatadine hydrochloride]", "optomotor response to red moving lines": 19},
      {"smiles": "CCc1nc(N)nc(N)c1-c1ccc(Cl)cc1", "note": "[Pyrimethamine]", "optomotor response to red moving lines": 8.52},
      {"smiles": "CN1CC2c3ccccc3Oc3ccc(Cl)cc3C2C1", "note": "(stereo not given) [Asenapine maleate]", "optomotor response to red moving lines": -5.48},
      {"smiles": "COCCc1ccc(OCC(O)CNC(C)C)cc1", "note": "(stereo not given) [Metoprolol tartrate]", "optomotor response to red moving lines": -1.5},
      {"smiles": "CN(C)CCc1c[nH]c2ccc(C[C@H]3COC(=O)N3)cc12", "note": "[Zolmitriptan]", "optomotor response to red moving lines": 2.8},
      {"smiles": "CCCCCCCN(CC)CCCC(O)c1ccc(NS(C)(=O)=O)cc1", "note": "(stereo not given) [Ibutilide hemifumarate]", "optomotor response to red moving lines": 10.1},
      {"smiles": "CCC(=O)O[C@]1(C(=O)SCF)[C@H](C)C[C@H]2[C@@H]3C[C@H](F)C4=CC(=O)C=C[C@]4(C)[C@@]3(F)[C@@H](O)C[C@@]21C", "note": "[Fluticasone propionate]", "optomotor response to red moving lines": -12.2}
    ]}
  ]
}
